Results published in PubChem BioAssay AID1508600 (Functional Genomics Laboratory (NCATS/FGL), 2020).
About 3,700 (7%) of roughly 53,000 sequences were called active. Only a selection was taken, and actives are over-represented in it overall. Values without a mark were called inactive.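 The calls were made as follows: active = gene knockdowns whose robust z-score for IL-1 alpha signal is at least 2 or at most -2, so actives lie on both sides; inactive = the rest.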

Experiment: Components of the Cytosolic LPS Sensing Pathway: Gene Identification via Genome-wide siRNA Screen;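 also: robust z of the log signal after scaling to non-targeting control siRNA wells of the plate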
Conditions: RAW264.7 macrophages, IL-1a HTRF, actives lie on both sides, screened at 100 nM (by protocol), cells primed 5 h with Pam3CSK4 first
How it was run: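 Cells (RAW264.7, 1×10^4 per well) were transfected with siRNA at 100 nM and cultured 48h at 37 degrees C. Pam3CSK4 was added for 5 hours; LipidA transfection followed for 24 hour. IL-1a was then measured by HTRF.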
Work on GCUUCAUCUUACCUACUCATT against Synb yielded a z-score of -0.825. In the case of CGAUCUUCCAAACCCUCUUTT against Dhh, the z-score is reported as 2.54 (active). Sequence GGAGCAACUAAUGAAGAAATT against Dnajc22 has a z-score of -0.064. In the case of GGGAGUUUUUAUAUGGUUUTT against Ybey, the z-score is reported as 1.27. GGCUAGAGAAAUAGUGUUGTT against Reep1 showed a z-score of 0.218. CCACAUGUUUGUCUCAAAATT against Gskip gave a z-score of 1.28. Sequence CGAAUUUUGGAGAUGUAUGTT against Ddias has a z-score of 0.376. In the case of GGCGGGUUUGCUGAAUAACTT against Lrrc26, the z-score is reported as 2.43 (active). In the case of GGUAAUGAGACGCGGUUUATT against Ina, the z-score is reported as 0.202. For GGGAGUGAGUUCUGGAGUGTT against Capn2, the z-score was 0.815. In the case of GGGAGCAAACGAGAAGAUATT against Gjd2, the z-score is reported as 4.09 (active). In the case of GGUUAAAUGUCGUUUAUACTT against Rasa3, the z-score is reported as 0.308. Sequence CCAAAACGUGCAACACAAUTT against Cops6 has a z-score of 0.37. For GGAAGUCUACAAGUGGCCATT against Nr1d1, the z-score was -0.467. CGAUGUUACUAUAGGAUCUTT against A730036I17Rik showed a z-score of 0.33. In the case of GGUCUGAGCCUUGUCUUUATT against Pdx1, the z-score is reported as 2.92 (active). With GGUGGGCACUCUGGUUUUUTT against Eif4e the z-score was 4.66 (active). In the case of CGUGGACUCUAUAAUCAACTT against Map7d1, the z-score is reported as 2.47 (active). With GCCCUCCUUAUAGCUUAAUTT against Asic3 the z-score was -2.2 (active). For CCACAGAGUUCCUAUACAATT against Pfkl, the z-score was -2.52 (active). Work on “GCUCGAUAUUUUGAAGUCCTT against Cntd1” yielded a z-score of 0.693. In the case of GGGACAAAAACACAUGUACTT against Kif5c, the z-score is reported as 0.773. For GGAGAUCAAAGAAUCUUGGTT against Arhgap45, the z-score was -4.45 (active). Sequence GGAUGGUAACCAUCAUAUUTT against Vmn1r54 has a z-score of -0.887. Work on GGGAGGAAAUUAAAUUUCATT against Hif1an yielded a z-score of -0.223. In the case of GGAACUCUGUGGGUGAGAATT against Dock8, the z-score is reported as -1.46. For CGUUAAUUGCCCUCAAAGATT against Spon1, the z-score was 1.03. GCCUUAGGCAUUUAGAUUUTT against Zbed4 gave a z-score of 1.33. GCAUCGAUCUUGAGUUAGATT against Hebp1 showed a z-score of 0.579. GGAACCAAUCUUGGUCUCATT against Tln2 gave a z-score of -0.66. Work on GGAGUCACACCUGAAUUGCTT against Cep89 yielded a z-score of 0.129. In the case of GGCGAAUGCGCUUCUGAUATT against BC053393, the z-score is reported as 2.29 (active). For GCUACACCGUAACAUGCUATT against Zer1, the z-score was 2.19 (active). GCCGAGAUGAGCUCCUAAUTT against Krt27 showed a z-score of 1.29. CAGCGGCCGCGCUUCACCGTT against 4930404N11Rik gave a z-score of 0.92. In the case of CGUGGUGCAGAAUUUUUAUTT against Cldn14, the z-score is reported as 1.13. For CCCAUCUGUUUGAGUGUAUTT against Ms4a1, the z-score was -0.305. In the case of “GCUACUAUCACAUAUGCACTT against Olfr1122”, the z-score is reported as -2.09 (active). “GGCUUUUGAUGAGGUAAAATT against Plekho2” gave a z-score of -1.12. In the case of GGCAAAUCAAGCAGAAAAUTT against Ncor1, the z-score is reported as 0.739. For GGUGUUCUGUAUCUUGUUCTT against Ndn, the z-score was 0.572. UUCUACUGGGCUUAACCAGTT against Olfr1032 gave a z-score of 1.86. For GGCAAUACUGGAAGGGUGUTT against Eps15, the z-score was -1.03. In the case of GGACUUUGUCAACCAUGUCTT against Fbxl5, the z-score is reported as -0.0144. With CCCUUGGUUAUGGAGAAAGTT against Mcoln2 the z-score was -0.0392. With GCUUCAGUAUUUAUUUGCUTT against Usp28 the z-score was 2.27 (active). Sequence GGGAAUGAAAAGUCAAAAGTT against Stard7 has a z-score of -0.047. In the case of GCAAUUACAGGAGGAAUUATT against Orc3, the z-score is reported as 2.86 (active). GGAAGAUGGGCAAGAUGAUTT against Sash3 gave a z-score of -0.183. GGACAUGGAGAAAAAGUACTT against Styk1 gave a z-score of 0.547. Work on GCUUAUAGUUCAGUUUUUGTT against Ints8 yielded a z-score of 0.835. With GUACACUCAAUCACUCUUGTT against Rexo5 the z-score was 0.966. “GGCUCAGUACUUUCUAAAATT against Vmn1r72” showed a z-score of -0.637. “GGAAGACAAAGUCUGGGUGTT against Hpx” showed a z-score of -0.915. For GGCACCUUGGAGUUACAUATT against Pcdha10, the z-score was -0.24. For GGUUCCUAAGGAUGAACUUTT against Akr1c14, the z-score was -0.186. In the case of GCGUGGAUUACAUUUCUCUTT against Depdc1a, the z-score is reported as 0.392. GCAUGCGUGAGAAACUGAUTT against Clec2e showed a z-score of -0.152. In the case of GGGAAUAGUUUAUAUGGACTT against Ccl20, the z-score is reported as 0.315. For GCCAGAAUGGACUUGAGAATT against Vmn1r227, the z-score was -1.21. In the case of GGAGACACAUAGGUGUAAATT against H2-T23, the z-score is reported as 0.458. CGUUUGACACUUUUGCCUUTT against Mid1 showed a z-score of 1.09. For GGCCAUGAAUAUGGAGUCCTT against Cptp, the z-score was 0.623. With GGGAGUUACUAACCACUUCTT against Gja3 the z-score was -2.05 (active). For GGCUCGAUUACUGAGUACATT against Bnip2, the z-score was 0.884. GGAUAACAGUAAAUGGCUUTT against Zkscan8 gave a z-score of 0.152. In the case of GGUAAACUCAAGUUUUCAGTT against Inpp5j, the z-score is reported as 2.36 (active). For GGAAAAGAUAGAGUUACUUTT against Lrif1, the z-score was 0.484. With GGACAUUUUCAAACAAGGCTT against Mthfs the z-score was -1.07. “GGGACAUUUCUAUUAGAAUTT against Snx24” gave a z-score of -0.95. CCUACGACCUGAAGAUAGCTT against Dscc1 showed a z-score of -0.124. For GGGUGAAUUUCCACCUUAUTT against Sgce, the z-score was -0.521. Sequence GGUAAUACCACCUCACCUUTT against Fam214b has a z-score of -0.0713. Work on GGUUCAACUCUCUUUUUGATT against Atp8b5 yielded a z-score of 0.347. With CCCAGCUCUGUUUAAUGAUTT against Klf8 the z-score was -0.449. For GGCAUAUCCUCCUUAUCCATT against Dazl, the z-score was -2.2 (active). GCUUAUAAAGUAGUGGUUUTT against Wnt2b showed a z-score of -0.384. Sequence GGAUCUCAGAUUUACUGUCTT against Dedd2 has a z-score of 0.484. For CGCAGCAGUUGUGGUCAAUTT against Nnat, the z-score was -1.23. With GGAAUUUGUCAACCGGACCTT against St6galnac6 the z-score was 3.31 (active). GCCGUUCUGCUAUCACAACTT against Scrn2 showed a z-score of -0.531. For GGUUGAUCUAAUGAUUGUGTT against Ccdc34, the z-score was 2.5 (active). In the case of GGCCCUCUCCAAGUCUAUATT against Pex7, the z-score is reported as 0.7. In the case of GGCUCUUGGAUAUUUCCGATT against Nop9, the z-score is reported as 0.342. GGGUUUCGCUAGAACCAUUTT against Plekhg5 showed a z-score of -0.541. GGGAAAGAAUGGUGUGGAATT against Dlx4 showed a z-score of -1.97. With GGUUUUUGUUGUAAUAGGCTT against Olfr915 the z-score was -0.758. For CCAAAGGUAUGCAGUAUGATT against Cdh4, the z-score was 0.131. Sequence CCAUAUACCCUUGAAUUCCTT against Tmem185b has a z-score of 0.154. Sequence GGGUAUGAGUGCAGACUAUTT against Zcchc9 has a z-score of 0.803. In the case of GCGCAGGAUGAGAAGUUCUTT against Slc43a3, the z-score is reported as 3 (active). With GGAGAAGAAAGAAAAGCUUTT against Nusap1 the z-score was -1.74. GGGAGAACACAUCUACUGATT against Slamf6 gave a z-score of -1.17. Sequence GGUGUUCAAAAUUCCUGCCTT against Mbl2 has a z-score of 0.0864. In the case of GCUCACACUCUUCAUUAUCTT against Olfr1408, the z-score is reported as -2.91 (active). For CCUGUAACCUUGCUUAAUGTT against Hoxc6, the z-score was 0.0208. GGGACAUUUCCAUCCUUUUTT against Prdx6b gave a z-score of -1.28. Sequence GGCUACAAAGAUGCAGACUTT against Pi4k2a has a z-score of 0.22. With AGAGCAAAAACUCGAGCACTT against Sox15 the z-score was -0.253. Work on GGUCUCCAUCACAUUCAAGTT against BC024139 yielded a z-score of 1.19. In the case of GCCCUAUCUACCAUAACACTT against Dok3, the z-score is reported as -2.11 (active). With GGCAAUCUACUCAUUGUUGTT against Olfr1239 the z-score was -0.719. GAAAUUAGAACAACUUUGGTT against 3830403N18Rik gave a z-score of 0.442. For GGUAAACUUGACAAUAGGATT against Zc3h14, the z-score was -0.512. GGAGUAAAGACAUUCAGGATT against Nlrp4f showed a z-score of 0.716. In the case of UCCAUACUACUCAUCAAAUTT against Olfr68, the z-score is reported as 3.78 (active). With GGAGAAGAGCCUUCUCAAGTT against Srsf4 the z-score was 2.05 (active). In the case of GGCGAGAAACCUUUCAGAUTT against Zic4, the z-score is reported as 4.72 (active).
